In PubChem BioAssay (NCI) one finds growth data, which are given here for 14 compounds.

About 83,000 compounds went through this panel and 20% of them were active in at least one assay; those are over-represented in the sample as a whole.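 48-hour exposure, single concentration, 96-well plates; percent growth endpoint where 0 means no net growth. Active: below 10.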 Unmarked numbers belong to inactive results. Activity calls are given as the source filed them.

Assay in all cases: NCI-60 one-dose screen, 48 h (100 = growth as untreated, 0 = no growth, -100 = all killed)
One assay relates to SR leukemia. The conditions noted are these: 10 µM unless noted.
Another assay relates to RPMI-8226 leukemia. The conditions noted are these: 10 µM unless noted.
Another assay relates to OVCAR-8 ovarian. The settings on record: 10 µM unless noted.
The subject of the next assay is OVCAR-5 ovarian. The conditions noted are these: 10 µM unless noted.
A further assay has as its system OVCAR-4 ovarian. The settings on record: 10 µM unless noted.
For a further assay, the system named is SK-OV-3 ovarian. The conditions noted are these: 10 µM unless noted.
A further assay has as its system IGROV1 ovarian. The conditions noted are these: 10 µM unless noted.
A further assay deals with OVCAR-3 ovarian. The settings on record: 10 µM unless noted.
The test system of the next assay is HS 578T breast. The conditions noted are these: 10 µM.
Another assay deals with NCI/ADR-RES ovarian. The settings on record: 10 µM unless noted.

Turning to `O=C1CSC(c2c(F)cccc2Cl)N1NC(=O)C(O)(c1ccccc1)c1ccccc1` (stereo not given), the growth was 95.5% with SR leukemia; 94% in the assay with RPMI-8226 leukemia; 98.3% in the assay with OVCAR-8 ovarian; 103% in the assay with OVCAR-5 ovarian; 97.4% in the assay with OVCAR-4 ovarian; 101% in the assay on SK-OV-3 ovarian. Besides, the growth in the assay on IGROV1 ovarian was 72%; in the assay on OVCAR-3 ovarian, 100%; with HS 578T breast, 90.1%; in the assay on NCI/ADR-RES ovarian, 95.4%.

On to `O=C(Cn1ccnc1)Nc1ccc(-c2nc3ccccc3s2)cc1`, for which the growth in the assay on SR leukemia is 36.5%; in the assay on RPMI-8226 leukemia, 52%; in the assay with OVCAR-8 ovarian it was 80.3%; with OVCAR-5 ovarian, 104%; with OVCAR-4 ovarian, 34.8%; in the assay with SK-OV-3 ovarian, 87.8%. Moreover, the growth with IGROV1 ovarian is 68.9%; in the assay with OVCAR-3 ovarian, 62.2%; in the assay on HS 578T breast, 86.9%; with NCI/ADR-RES ovarian, 88.2%.

Regarding `O=S1(=O)OC(c2ccc(O)c(Cl)c2)(c2ccc(O)c(Cl)c2)c2ccccc21`, the growth in the assay with SR leukemia was 112%; in the assay with RPMI-8226 leukemia, 104%; in the assay on OVCAR-8 ovarian, 87.5%; in the assay on OVCAR-5 ovarian, 96.5%; with OVCAR-4 ovarian, 99.8%; with SK-OV-3 ovarian, 101%. Also, the growth in the assay on IGROV1 ovarian is 91.2%; in the assay with OVCAR-3 ovarian, 116%; in the assay on HS 578T breast, 97%; in the assay with NCI/ADR-RES ovarian it was 105%.

Take `CC(N)C(Cc1ccccc1)c1ccc(Cl)cc1` (stereo not given): the growth in the assay on SR leukemia is 67.9%; in the assay on RPMI-8226 leukemia, 94.5%; in the assay with OVCAR-8 ovarian, 96.1%; in the assay on OVCAR-5 ovarian it was 80.8%; in the assay on OVCAR-4 ovarian, 85.8%; in the assay on SK-OV-3 ovarian, 72.5%. Besides, the growth was 94.8% with IGROV1 ovarian, 102% in the assay on OVCAR-3 ovarian, 86.2% in the assay on HS 578T breast and 95.7% in the assay on NCI/ADR-RES ovarian.

As for `Cc1ccsc1C(NC(=O)c1ccccc1)c1cc(Cl)c2cccnc2c1O` (stereo not given), the growth in the assay on SR leukemia is 13.2%; in the assay with RPMI-8226 leukemia, 13.8%; in the assay on OVCAR-8 ovarian, 8.81% (active); in the assay on OVCAR-5 ovarian, 46.9%; with OVCAR-4 ovarian it was 32%; in the assay with SK-OV-3 ovarian it was 16%. Also, the growth is 13.1% in the assay with IGROV1 ovarian, 18.8% with OVCAR-3 ovarian, 31.5% in the assay with HS 578T breast and 7.05% (active) with NCI/ADR-RES ovarian.

As for `CC(C)[C@@H]1CC[C@@H]2[C@@H]1[C@H](OC(=O)/C=C/c1ccccc1)[C@]1(C(C)C)C[C@@H](OC(=O)CO)[C@@]2(C)O1`, the growth was 41.8% in the assay with SR leukemia; 53.7% in the assay on RPMI-8226 leukemia; 16.5% in the assay on OVCAR-8 ovarian; 109% in the assay with OVCAR-5 ovarian; 79.4% in the assay with OVCAR-4 ovarian; 91.3% in the assay with SK-OV-3 ovarian. For the same compound, the growth is 102% with IGROV1 ovarian, 83.6% in the assay on OVCAR-3 ovarian, -15.4% (active) in the assay with HS 578T breast and 13.9% with NCI/ADR-RES ovarian.

Consider `O=C1OCC2=C1C(c1cccc(F)c1)c1cc3c(cc1N2CCO)OCCO3` (stereo not given), for which the growth was 12.3% in the assay with SR leukemia; 22.1% in the assay on RPMI-8226 leukemia; 24.4% with OVCAR-8 ovarian; 30.8% in the assay with OVCAR-5 ovarian; 45% in the assay with OVCAR-4 ovarian; 27.1% in the assay on SK-OV-3 ovarian. In addition, the growth in the assay on IGROV1 ovarian was 26.3%; in the assay with OVCAR-3 ovarian, -13.9% (active); in the assay on HS 578T breast, 31.4%; in the assay with NCI/ADR-RES ovarian, 6.36% (active).

`CN1CCN(Cc2ccc(NC(=O)c3[nH]ncc3Nc3ncnc4sc5c(c34)CCCC5)cc2)CC1`: the growth in the assay with SR leukemia is -54.3% (active); with RPMI-8226 leukemia, -32.1% (active); with OVCAR-8 ovarian it was -39.6% (active); in the assay on OVCAR-5 ovarian, -86.8% (active); in the assay on OVCAR-4 ovarian, -41.4% (active); in the assay on SK-OV-3 ovarian, -5.01% (active). Moreover, the growth in the assay with IGROV1 ovarian was -60.9% (active); with OVCAR-3 ovarian it was -83.8% (active); with HS 578T breast, -32.5% (active); in the assay with NCI/ADR-RES ovarian it was -61.7% (active).

For the compound `COC(=O)CNC(=O)[C@@H](OC)[C@@H]1Cc2cc3cc(OC4CC(OC5CC(O)C(O)C(C)O5)C(O)C(C)O4)c(C)c(O)c3c(O)c2C(=O)[C@H]1OC1CC(OC2CC(OC3CC(C)(O)C(O)C(C)O3)C(O)C(C)O2)C(O)C(C)O1` (stereo not given in full), the growth in the assay on SR leukemia is 11.1%; in the assay with RPMI-8226 leukemia it was 2.86% (active); in the assay with OVCAR-8 ovarian, 12.4%; in the assay with OVCAR-5 ovarian it was 16.4%; with OVCAR-4 ovarian, 2.95% (active); in the assay on SK-OV-3 ovarian, 24.3%. Further, the growth with IGROV1 ovarian is 32%; in the assay with OVCAR-3 ovarian it was 3.71% (active); in the assay on HS 578T breast, -6.65% (active); in the assay with NCI/ADR-RES ovarian it was 88.2%.

In the case of `CNC(=O)c1cc(Oc2cccc3nc(Nc4ccc(Cl)c(F)c4)ccc23)ccn1`, the growth in the assay on SR leukemia is 62.2%; in the assay on RPMI-8226 leukemia it was 99.5%; in the assay on OVCAR-8 ovarian, 48.9%; in the assay with OVCAR-5 ovarian it was 79.7%; in the assay with OVCAR-4 ovarian, 8.11% (active); with SK-OV-3 ovarian, 41.4%. In addition, the growth in the assay with IGROV1 ovarian is 79.3%; in the assay with OVCAR-3 ovarian it was 52.2%; in the assay on HS 578T breast, 37.5%; with NCI/ADR-RES ovarian, 49.5%.

Regarding `COc1ccc2c(CCCc3ccc(Cl)cc3Cl)c3[n+](cc2c1OC)CCc1cc2c(cc1-3)OCO2`, the growth in the assay on SR leukemia is -38.6% (active); in the assay with RPMI-8226 leukemia, -24.5% (active); in the assay on OVCAR-8 ovarian, 0.597% (active); in the assay with OVCAR-5 ovarian, 28.9%; in the assay with OVCAR-4 ovarian it was 20.5%; with SK-OV-3 ovarian it was -8.36% (active). Further, the growth is -8.37% (active) in the assay with IGROV1 ovarian, -48.4% (active) in the assay on OVCAR-3 ovarian, 32.9% in the assay on HS 578T breast and 76.4% with NCI/ADR-RES ovarian.

On to `CC(N)C(Cc1ccc(Cl)cc1)c1ccc(Cl)cc1` (stereo not given), for which the growth is -9.14% (active) in the assay on SR leukemia; 25.3% in the assay on RPMI-8226 leukemia; 71.5% in the assay on OVCAR-8 ovarian; 77.9% in the assay on OVCAR-5 ovarian; 71.7% in the assay on OVCAR-4 ovarian; 81.9% in the assay on SK-OV-3 ovarian. In addition, the growth in the assay with IGROV1 ovarian is 77.8%; in the assay with OVCAR-3 ovarian, 87.2%; in the assay with HS 578T breast, 71.6%; with NCI/ADR-RES ovarian it was 87.5%.

As for `CCCCN1CCCC[C@@H]1C(=O)N[C@H](C(=O)N(C)[C@H](CCc1nc(C(=O)N[C@@H](Cc2ccccc2)C[C@H](C)C(=O)OC)cs1)C(C)C)C(C)C`, the growth was 7.34% (active) in the assay on SR leukemia; 7.01% (active) in the assay with RPMI-8226 leukemia; 82.6% in the assay on OVCAR-8 ovarian; 95.1% with OVCAR-5 ovarian; 61.3% in the assay with OVCAR-4 ovarian; 75.4% in the assay with SK-OV-3 ovarian. For the same compound, the growth in the assay with IGROV1 ovarian is 50.3%; with OVCAR-3 ovarian, 65.2%; in the assay with HS 578T breast it was 90%; in the assay with NCI/ADR-RES ovarian, 65.4%.

Turning to `C[C@@H](C[C@H](CCO)c1cc(C(F)(F)F)cc(C(F)(F)F)c1)c1ccc2ccccc2c1`, the growth in the assay with SR leukemia is 30.6%; in the assay with RPMI-8226 leukemia, 79.3%; in the assay on OVCAR-8 ovarian, 102%; in the assay on OVCAR-5 ovarian, 106%; in the assay on OVCAR-4 ovarian, 94.6%; in the assay on SK-OV-3 ovarian, 98.3%. The growth in the assay on IGROV1 ovarian is 75.3%; in the assay with OVCAR-3 ovarian, 81%; with HS 578T breast, 106%; in the assay on NCI/ADR-RES ovarian, 85.3%.
